Measurements from PubChem BioAssay AID1159580 (chemical genetic matrix, 2015).
The whole screen tested about 5,500 compounds, of which about 2,000 (36%) were called active. Inconclusive results (about 18%) are left out. No stated cut-off is given here; in the data, active means normalized growth mostly below about 0.91 (no sharp cut-off); inconclusive means no clear call, values can overlap the other calls; inactive means mostly above about 0.92. Some of the results follow.

Assay: chemical genetic growth profiling, strain panel (AID 1159580);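 further: tested at 20 µM; growth read once vehicle control cultures reached saturation at 30 °C; 1 = growth at the plate median or of vehicle wells; lower values mean less growth of the strain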
Details: S. cerevisiae deletion strains, growth OD

Measured: normalized growth

OC(CCN1CCCCC1)(c1ccccc1)C1CC2C=CC1C2 (centres undefined)
inactive: locus YAL021C, strain ccr4, active compounds read low 1.01 | locus YAL026C, strain drs2, active compounds read low 1 | locus YAL030W, strain snc1, active compounds read low 1.02 | locus YBL061C, strain skt5, active compounds read low 1.02 | locus YBR009C, strain hhf1, active compounds read low 0.985 | locus YBR023C, strain chs3, active compounds read low 0.999 | locus YBR171W, strain sec66, active compounds read low 1 | locus YBR231C, strain swc5, active compounds read low 0.999 | locus YBR279W, strain paf1, active compounds read low 0.99 | locus YCL011C, strain gbp2, active compounds read low 1.01 | locus YCL016C, strain dcc1, active compounds read low 1.04 | locus YCL061C, strain MRC1, active compounds read low 0.996 | locus YCL069W, strain vba3, active compounds read low 0.977 | locus YCR088W, strain abp1, active compounds read low 1 | locus YDL005C, strain med2, active compounds read low 1 | locus YDL040C, strain nat1, active compounds read low 1 | locus YDR001C, strain nth1, active compounds read low 0.997 | locus YDR069C, strain doa4, active compounds read low 1.02 | locus YDR137W, strain rgp1, active compounds read low 1.01 | locus YDR159W, strain sac3, active compounds read low 0.992 | locus YDR195W, strain ref2 1.01 | locus YDR297W, strain sur2, active compounds read low 1 | locus YDR334W, strain swr1, active compounds read low 0.965 | locus YDR335W, strain msn5, active compounds read low 1 | locus YDR392W, strain spt3, active compounds read low 1.03 | locus YEL003W, strain gim4, active compounds read low 0.993 | locus YEL037C, strain rad23, active compounds read low 0.988 | locus YEL061C, strain CIN8 (second series), active compounds read low 0.983 | locus YER015W, strain faa2, active compounds read low 1 | locus YER016W, strain bim1, active compounds read low 1.03 | locus YER111C, strain swi4, active compounds read low 1 | locus YER155C, strain BEM2 (second series), active compounds read low 1.01 | locus YFR010W, strain ubp6, active compounds read low 0.966 | locus YGL167C, strain pmr1, active compounds read low 1 | locus YGL173C, strain kem1, active compounds read low 1.01 | locus YGL227W, strain vid30, active compounds read low 0.989 | locus YGL240W, strain doc1, active compounds read low 0.994 | locus YGL253W, strain hxk2, active compounds read low 1.01 | locus YHR013C, strain ard1, active compounds read low 1.03 | locus YHR027C, strain rpn1, active compounds read low 0.991 | locus YHR030C, strain SLT2, active compounds read low 0.977 | locus YHR079C, strain IRE1, active compounds read low 0.996 | locus YHR142W, strain chs7, active compounds read low 1 | locus YJL092W, strain hpr5, active compounds read low 1.01 | locus YJL095W, strain BCK1 (second series), active compounds read low 1 | locus YJL095W, strain BCK1, active compounds read low 0.996 | locus YJL115W, strain asf1, active compounds read low 0.984 | locus YJL129C, strain trk1, active compounds read low 0.987 | locus YJL154C, strain vps35, active compounds read low 0.987 | locus YJL164C, strain tpk1, active compounds read low 0.997 | locus YJL166W, strain qcr8, active compounds read low 0.982 | locus YJR066W, strain TOR1, active compounds read low 0.935 | locus YKL160W, strain elf1, active compounds read low 1.03 | locus YKR026C, strain gcn3, active compounds read low 0.987 | locus YKR091W, strain srl3, active compounds read low 1 | locus YLL001W, strain dnm1, active compounds read low 0.993 | locus YLL026W, active compounds read low 0.997 | locus YLL041C, strain sdh2, active compounds read low 1.03 | locus YLR027C, strain aat2, active compounds read low 1 | locus YLR113W, strain HOG1, active compounds read low 0.987 | locus YLR221C, strain rsa3, active compounds read low 0.993 | locus YLR258W, strain gsy2, active compounds read low 0.998 | locus YLR262C, strain YPT6 (second series), active compounds read low 0.984 | locus YLR320W, strain mms22, active compounds read low 0.979 | locus YLR342W, strain FKS1, active compounds read low 1.01 | locus YLR357W, strain rsc2, active compounds read low 0.995 | locus YLR370C, strain arc18, active compounds read low 1.01 | locus YLR384C, strain iki3, active compounds read low 1.01 | locus YML120C, strain ndi1, active compounds read low 0.981 | locus YMR058W, strain fet3, active compounds read low 1 | locus YMR125W, strain sto1, active compounds read low 0.985 | locus YMR129W, active compounds read low 1 | locus YMR205C, strain PFK2, active compounds read low 1.01 | locus YMR231W, strain pep5, active compounds read low 0.995 | locus YNL071W, strain lat1, active compounds read low 0.985 | locus YNL183C, strain NPR1, active compounds read low 0.951 | locus YNL209W, strain ssb2, active compounds read low 0.995 | locus YNL248C, strain rpa49, active compounds read low 1 | locus YNL322C, strain KRE1 (second series), active compounds read low 0.995 | locus YNR049C, strain mso1, active compounds read low 1.01 | locus YOR001W, strain rrp6, active compounds read low 0.949 | locus YOR070C, strain gyp1, active compounds read low 0.989 | locus YOR080W, strain dia2, active compounds read low 1 | locus YOR083W, strain WHI5, active compounds read low 1.03 | locus YOR106W, strain vam3, active compounds read low 0.995 | locus YOR231W, strain MKK1, active compounds read low 0.991 | locus YOR265W, strain rbl2, active compounds read low 1.01 | locus YOR270C, strain vph1, active compounds read low 0.929 | locus YOR290C, strain snf2, active compounds read low 1.06 | locus YPL051W, strain arl3, active compounds read low 1.01 | locus YPL078C, strain atp4, active compounds read low 1.02 | locus YPL106C, strain sse1, active compounds read low 1.05 | locus YPL240C, strain hsp82, active compounds read low 0.982 | locus YPL256C, strain CLN2, active compounds read low 0.978
